The record followed here is PubChem BioAssay (NCATS).

The nature of assay [1]: AP1 Signaling Pathway (AID 357; active means well fitted curve in either direction with a large enough effect, not every such curve was filed as active; further: on the % scale 0 is the no-effect control and ±100 the full control effect). In outline: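 ME-180 cells with beta-lactamase reporter under AP-1 response element, stimulated with EC50 EGF; compounds tested in titration series, 5 h at 37 °C. CCF4 substrate added 2.5 h at room temperature; 460/530 nm emission ratio gave %activity and AC50.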
Assay [2] is described as follows: NFAT Signaling Pathway (AID 444; active means well fitted curve in either direction with a large enough effect, not every such curve was filed as active;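 further: carbachol stimulus at about its EC50 of 1 µM final; on the % scale 0 is the no-effect control and ±100 the full control effect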). The conditions noted are these: Jurkat NFAT-bla M1, carbachol, beta-lactamase ratio, 5 h; at 17.2 µM (top of the series) unless noted. In outline: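 Read-out: CCF4 FRET ratio (460 nm/530 nm) after 1 h RT dye loading, used for %activity and AC50 from titration series. Cells: Jurkat NFAT-β-lactamase/M1 line, treated with compound plus 1 uM carbachol for 5 h, 37 °C.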

Assay [3] in a line: Stat Signaling Pathway (AID 446; active means well fitted curve in either direction with a large enough effect, not every such curve was filed as active;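 further: ME-180 cervical cancer cells given 40 pM IL-6 alongside compound; SIE-controlled beta-lactamase reporter measured as 460/530 nm FRET emission ratio; on the % scale 0 is the no-effect control and ±100 the full control effect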). In outline:
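Emission at 460 and 530 nm (excitation 405 nm) reports SIE-controlled beta-lactamase in ME-180 cells. Cells received compound with 40 pM IL-6 for 5 hrs at 37 C; data scaled between 300 pM IL-6 and 125 nM JAK-inhibitor controls.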

Assay [4] addresses Glucocorticoid receptor (Homo sapiens) (UniProt P04150). The assay can be described thus: GR-EFC Redistribution (AID 451; calls by dose curve; further: potency means the concentration at half of the fitted maximal effect). Particulars: CHO-K1 GR-EFC translocation, beta-gal luminescence, 2 h. In outline: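 Translocation of GR-ED fusion to nuclear EA restores b-gal, read by luminescence after 1 h room-temperature detection. Engineered CHO-K1 biosensor cells, 1,000/well, exposed 2 h at 37 C to titrations up to 46 uM final.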

Assay [5] concerns the target Mitogen-activated protein kinase 10 (Mus musculus) (UniProt Q61831). The assay can be described thus: JNK3 AlphaScreen Assay (AID 530; active means well fitted curve in either direction with a large enough effect, not every such curve was filed as active;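 further: kinase came from lysate of stimulated human HepG2 cells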; further: potency means the concentration at half of the fitted maximal effect;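 on activity change, negative = inhibition: signal reports phosphorylation of biotinylated GST-cJun 1-79 at Ser73 with 10 µM ATP; on the % scale 0 is the no-effect control and ±100 the full control effect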). The procedure, abridged: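 Kinase buffer: 20 mM Tris-HCl pH 7.6, 10 mM MgCl2, 1 mM DTT, 0.1 mM Na3VO4, 0.01% Tween-20; ATP 10 uM. Substrate biotin-GST-cJun(1-79), enzyme from activated HepG2 lysates. Detection by Ser73 phospho-antibody AlphaScreen.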

For assay [6], the target named is 3',5'-cyclic-AMP phosphodiesterase 4B (Homo sapiens) (UniProt Q07343). The assay can be described thus: qHTS Assay for Inhibitors of PDE-IV (AID 607; active means well fitted activation curve with a large enough effect in the main read-out, with a control signal flat, not every such curve was filed as active; further: % of control where 0% means no effect). The procedure, abridged: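 The readout is membrane depolarisation from a cAMP-sensing CNG channel, detected with a potential dye at ex 535/em 590. Cells were HEK293-derived (endogenous PDE-IV) at 1000 cells/well, titrated up to 22.9 uM final.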
Sequence of 3',5'-cyclic-AMP phosphodiesterase 4B (Homo sapiens) (Q07343 whole entry, looked up): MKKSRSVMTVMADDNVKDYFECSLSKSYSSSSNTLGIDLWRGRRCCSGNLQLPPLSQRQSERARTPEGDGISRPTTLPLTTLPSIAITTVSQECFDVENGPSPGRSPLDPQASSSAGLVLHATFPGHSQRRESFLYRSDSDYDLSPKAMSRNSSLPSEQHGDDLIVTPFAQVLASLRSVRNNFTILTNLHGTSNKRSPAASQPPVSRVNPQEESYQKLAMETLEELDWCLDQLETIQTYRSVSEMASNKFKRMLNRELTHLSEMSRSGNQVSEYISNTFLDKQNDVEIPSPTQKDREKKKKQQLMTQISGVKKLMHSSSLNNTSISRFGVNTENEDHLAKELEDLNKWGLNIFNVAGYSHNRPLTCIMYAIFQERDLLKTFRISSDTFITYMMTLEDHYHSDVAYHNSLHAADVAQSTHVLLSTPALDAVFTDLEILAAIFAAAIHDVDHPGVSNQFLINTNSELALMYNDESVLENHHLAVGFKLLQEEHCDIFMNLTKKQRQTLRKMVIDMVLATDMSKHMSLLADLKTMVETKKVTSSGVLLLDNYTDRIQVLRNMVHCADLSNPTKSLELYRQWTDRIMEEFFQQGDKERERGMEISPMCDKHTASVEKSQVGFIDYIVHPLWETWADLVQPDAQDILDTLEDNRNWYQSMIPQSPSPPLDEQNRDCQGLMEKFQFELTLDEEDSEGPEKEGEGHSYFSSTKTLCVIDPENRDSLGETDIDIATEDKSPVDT

Assay [7] in a line: qHTS Assay for Lipid Storage Modulators (AID 1519; calls by dose curve). Particulars: Drosophila S3 cells, BODIPY lipid droplet/cell ratio, laser cytometry, cells loaded with oleic acid; for activity change, negative = inhibition: at 25.7 µM (top of the series). In outline:
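Cells seeded at 5,000 per well were treated with compounds over a concentration series and loaded with oleic acid (400 uM, as added). Lipid droplet fluorescence (488 nm excitation, 500-530 nm channel) was read by laser-scanning cytometry and normalized to 20 uM Triacsin C.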
(In general: In qHTS, concentration-response curves come from the screen itself.)

The target in assay [8] is Ubiquitin carboxyl-terminal hydrolase 1 (Homo sapiens) (UniProt O94782). The assay can be described thus: Inhibitors of USP1/UAF1: Pilot qHTS (AID 504865).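 Further: rhodamine fluorescence freed from ubiquitin-rhodamine substrate followed over time; top concentration of the series differs between compounds; on the % scale 0 is the no-effect control and ±100 the full control effect; nearly all actives have a fitted effect of over 35% in size.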 The procedure, abridged: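 Enzyme-free wells gave the negative control, while test wells held 1nM USP1/UAF1 preincubated with compound for 15 min at room temperature. Ub-Rho at 150nM final started the reaction, and fluorescence at 480/540 nm was recorded kinetically.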
Sequence of Ubiquitin carboxyl-terminal hydrolase 1 (Homo sapiens) (O94782 whole entry, looked up): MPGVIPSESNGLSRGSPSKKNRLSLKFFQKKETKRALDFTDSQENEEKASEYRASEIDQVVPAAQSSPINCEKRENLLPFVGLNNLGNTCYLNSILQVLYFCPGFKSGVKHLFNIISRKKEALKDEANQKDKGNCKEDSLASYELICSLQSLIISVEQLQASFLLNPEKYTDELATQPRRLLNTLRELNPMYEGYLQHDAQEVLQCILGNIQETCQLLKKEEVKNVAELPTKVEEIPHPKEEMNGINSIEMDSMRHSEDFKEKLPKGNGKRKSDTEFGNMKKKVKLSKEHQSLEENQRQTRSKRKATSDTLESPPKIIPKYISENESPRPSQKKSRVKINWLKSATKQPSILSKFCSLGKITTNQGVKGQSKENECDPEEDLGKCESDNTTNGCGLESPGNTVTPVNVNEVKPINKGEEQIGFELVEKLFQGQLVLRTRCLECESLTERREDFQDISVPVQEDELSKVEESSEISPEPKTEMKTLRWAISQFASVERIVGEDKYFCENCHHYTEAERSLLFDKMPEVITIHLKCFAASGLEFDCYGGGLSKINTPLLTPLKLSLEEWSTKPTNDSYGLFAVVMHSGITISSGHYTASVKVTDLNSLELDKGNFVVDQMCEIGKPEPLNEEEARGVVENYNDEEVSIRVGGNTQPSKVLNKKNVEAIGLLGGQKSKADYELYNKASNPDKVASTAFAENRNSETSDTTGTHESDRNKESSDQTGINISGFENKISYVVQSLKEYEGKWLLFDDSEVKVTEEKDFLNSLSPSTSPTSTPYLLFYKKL

Assay [9] concerns the target Glucocorticoid receptor (Homo sapiens) (UniProt P04150). The assay can be described thus: GR-GFP Redistribution (AID 450;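 active means compounds whose dose series gives a full or clear partial fitted curve of increased nuclear translocation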; further: potency means the concentration at half of the fitted maximal effect). The conditions noted are these: U2OS GR-GFP nuclear translocation, laser cytometry, 2 h.
Assay [10] is described as follows: qHTS profiling for inhibitors of Plasmodium falciparum proliferation (AID 504749).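 Further: 0% = DMSO vehicle and full inhibition = artemisinin control; nearly all actives have a fitted effect of over 60% in size.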 The conditions noted are these: P. falciparum in erythrocytes, SYBR Green DNA, 72 h, at 12.8 µM (top of the series). In outline:
(§1)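 In a 72 h erythrocytic culture (37 C, humidified, 5% CO2) at 2.5% hematocrit and 0.3% starting parasitemia, compounds were tested; SYBR Green I in detergent lysis buffer stained parasite DNA overnight.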

For another assay, the system named is C2A. The description is as above. The conditions noted are these: P. falciparum in erythrocytes, SYBR Green DNA, 72 h; series mostly up to 12.8 µM. The procedure, abridged:
as §1

In another assay the test system is CP191. The description is as above. Particulars: P. falciparum in erythrocytes, SYBR Green DNA, 72 h; series mostly up to 12.8 µM. The procedure, abridged: as §1
For another assay, the system named is CP217. The description is as above. Particulars: P. falciparum in erythrocytes, SYBR Green DNA, 72 h; series mostly up to 12.8 µM. In outline:
as §1

Another assay deals with CP238. The assay is described as above. Particulars: P. falciparum in erythrocytes, SYBR Green DNA, 72 h; series mostly up to 12.8 µM. In outline: as §1
For another assay, the system named is CP250. Described as above. The conditions noted are these: P. falciparum in erythrocytes, SYBR Green DNA, 72 h; series mostly up to 12.8 µM. The procedure, abridged: as §1
The next assay concerns CP256. The assay is described as above. Particulars: P. falciparum in erythrocytes, SYBR Green DNA, 72 h; series mostly up to 12.8 µM. In outline: as §1
A further assay deals with FAB9. The assay is described as above. The conditions noted are these: P. falciparum in erythrocytes, SYBR Green DNA, 72 h; series mostly up to 12.8 µM. In outline:
as §1

The test system of the next assay is JCK. The assay is described as above. Particulars: P. falciparum in erythrocytes, SYBR Green DNA, 72 h; series mostly up to 12.8 µM. In outline: as §1
The next assay concerns PC49. The assay is described as above. Particulars: P. falciparum in erythrocytes, SYBR Green DNA, 72 h; series mostly up to 12.8 µM. The procedure, abridged: as §1
The test system of the next assay is SC27B. The description is as above. The conditions noted are these: P. falciparum in erythrocytes, SYBR Green DNA, 72 h; series mostly up to 12.8 µM. The procedure, abridged: as §1
Setting [11] is: measured here: cell count channel max response.
The mark [12] stands for this setting: measured here: lipid channel max response.

Inconclusive results are not listed. Calls of active or inactive are those of the source. Unless noted, the call rests on the fitted dose curve; in most records, active means well fitted inhibition curve with a large enough effect; inconclusive means small, poorly fitted or top-dose-only effect; inactive means flat fitted curve, though single readings scatter. Where only a bound is given, the exact number is not on record here.

Sequence of Glucocorticoid receptor (Homo sapiens) (P04150 whole entry, looked up, the tested form may be a part): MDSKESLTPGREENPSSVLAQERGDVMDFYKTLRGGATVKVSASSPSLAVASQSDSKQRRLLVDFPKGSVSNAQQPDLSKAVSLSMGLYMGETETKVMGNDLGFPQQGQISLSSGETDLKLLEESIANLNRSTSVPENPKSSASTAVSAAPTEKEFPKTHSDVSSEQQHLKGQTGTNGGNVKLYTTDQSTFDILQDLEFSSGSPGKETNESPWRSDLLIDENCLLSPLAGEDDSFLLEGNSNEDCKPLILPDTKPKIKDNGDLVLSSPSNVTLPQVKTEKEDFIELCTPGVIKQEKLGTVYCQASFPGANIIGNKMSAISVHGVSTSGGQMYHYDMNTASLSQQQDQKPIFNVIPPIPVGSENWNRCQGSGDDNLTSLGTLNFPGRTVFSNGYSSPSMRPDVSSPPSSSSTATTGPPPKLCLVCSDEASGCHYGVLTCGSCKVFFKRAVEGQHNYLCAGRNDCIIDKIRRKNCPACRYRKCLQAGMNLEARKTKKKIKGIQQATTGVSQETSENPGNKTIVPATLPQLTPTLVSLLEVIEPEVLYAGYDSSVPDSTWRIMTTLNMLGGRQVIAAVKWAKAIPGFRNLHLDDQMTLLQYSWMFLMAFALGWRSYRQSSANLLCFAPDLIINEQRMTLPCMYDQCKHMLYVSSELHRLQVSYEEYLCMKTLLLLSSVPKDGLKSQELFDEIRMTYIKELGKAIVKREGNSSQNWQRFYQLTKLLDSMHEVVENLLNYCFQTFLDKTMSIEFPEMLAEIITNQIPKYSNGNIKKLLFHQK

For `CC1(C)S[C@@H]2[C@H](NC(=O)COc3ccccc3)C(=O)N2[C@H]1C(=O)O` (tested in a mixture with another compound), the outcome in assay [1], in assay [3] and in assay [6] was inactive. Also, the values for the activity change, negative = inhibition in assay [2] and in [7] were -7.06% (inactive) and 1.44% (inactive), respectively. Moreover, the Potency in [4] is > 20.6 µM (inactive). In addition, the Potency result in [5] and in [8] was “inactive” throughout. For the same compound, the values for the max response in [7] (setting [11]) and in assay [7] (setting [12]) were -7.85% and -7.74%, respectively.

In the case of `O[C@H](c1cc(C(F)(F)F)nc2c(C(F)(F)F)cccc12)[C@H]1CCCCN1`, the outcome in [1], in assay [3] and in assay [6] was inactive. Moreover, the activity change, negative = inhibition was 24.6% (inactive) in [2] and -11.8% (inactive) in assay [7]. Besides, the Potency in [9] is > 20.6 µM (inactive). For the same compound, the Potency entry in assay [5] and in assay [8] was “inactive” each time. Besides, the max response was -16.3% in assay [7] (setting [11]) and -23.7% in assay [7] (setting [12]).

Regarding `Cc1cccc(C)c1NC(=O)[C@H](C)N`, the outcome in assay [1], in [3] and in assay [6] was inactive. The activity change, negative = inhibition in assay [2] was -7.54% (inactive); in assay [7], -1.94% (inactive). Further, in assay [9], the Potency is > 20.6 µM (inactive). The Potency entry (in assay [5]; in assay [8]; in the assay on C2A; in the assay on CP191; in the assay with CP217; in the assay with CP238) was “inactive” throughout. The Potency entry in the assay on CP250, in the assay with CP256, with FAB9, in the assay with JCK, with PC49 and in the assay on SC27B was “inactive” throughout. For the same compound, the max response in assay [7] (setting [11]) is -3.54%; in assay [7] (setting [12]) it was -7.81%. Besides, the activity, negative = inhibition is 7.15% (inactive) in assay [10] (parasite line A) and 10.5% (inactive) in assay [10] (parasite line B).

Regarding `O=C(O)CCCC[C@H]1SC[C@H]2NC(=O)N[C@@H]21`, the result in assay [1], in assay [3] and in [6] was inactive. The activity change, negative = inhibition is 2.95% (inactive) in assay [2] and -3.62% (inactive) in [7]. The Potency in assay [9] is > 20.6 µM (inactive); in assay [5], 0.00126 µM (active). Besides, the max response was 5.29% in assay [7] (setting [11]) and 0.0876% in assay [7] (setting [12]). Further, the Potency entry in assay [8] was “inactive”.

For `COc1ccccc1OC[C@H](O)CO`, the outcome in assay [1], in assay [3] and in [6] was inactive. Moreover, the activity change, negative = inhibition was -3.75% (inactive) in assay [2] and -4.43% (inactive) in assay [7]. The Potency result (in assay [5]; in [8]; in the assay with C2A; in the assay on CP191; in the assay with CP217; in the assay on CP238) was “inactive” in each case. Also, the Potency result with CP250, with CP256, in the assay on FAB9, in the assay on JCK, in the assay with PC49 and with SC27B was “inactive” throughout. The values for the max response in assay [7] (setting [11]) and in [7] (setting [12]) were -24.7% and -36%, respectively. The activity, negative = inhibition in assay [10] (parasite line A) was 5.68% (inactive); in assay [10] (parasite line B), 4.87% (inactive).

As for `O=c1cc(-c2ccc(O)cc2)oc2c([C@H]3O[C@@H](CO)[C@@H](O)[C@@H](O)[C@@H]3O)c(O)cc(O)c12`, the compound was classed as inactive in assay [1], in assay [3] and in assay [6]. Moreover, the results for the activity change, negative = inhibition in assay [2] and in assay [7] were 2.91% (inactive) and -1.45% (inactive), respectively. Moreover, the Potency in assay [9] was > 20.6 µM (inactive). Moreover, the Potency entry in assay [5] and in assay [8] was “inactive” in each case. Moreover, the figures for the max response in assay [7] (setting [11]) and in assay [7] (setting [12]) were -1.3% and 1.02%, respectively.
